Source: the supplement of paper PMC4962491
± gives the standard deviation of the averaged measurements.

Test system: FaDu
Test: mitochondrial oxygen consumption rate normalised to cell number, Z score vs plate DMSO wells; higher = higher oxygen consumption (negative = OCR reduction)
Settings: treatment time 24 h, assay medium: 5 mM glucose, 5 mM pyruvate, 4 mM glutamine
Experimental: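 Secondary screen: FaDu cells were incubated 24 h with the top 130 primary hits at 0.08, 0.4, 2 or 10 uM. Mitochondrial-specific OCR (basal minus antimycin A) was measured on a Seahorse XF96 in medium with 5 mM glucose, 5 mM pyruvate and 4 mM glutamine and normalised to Hoechst cell number. OCR score = (OCR - mean of plate DMSO wells) / SD of plate DMSO wells. Three repeats.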
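Further: compound exposure in DMEM (4 mM L-glutamine, 5 mM glucose), antimycin A injected at 2 µM after the basal reading and its residual OCR subtracted from basal.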

Structure (SMILES) | mitochondrial oxygen consumption rate normalised (0.08 µM) | mitochondrial oxygen consumption rate normalised (0.4 µM) | mitochondrial oxygen consumption rate normalised (2 µM) | mitochondrial oxygen consumption rate normalised (10 µM)
Cc1cc(N)c2ccccc2[n+]1CCCCCCCCCC[n+]1c(C)cc(N)c2ccccc21 | 0.324 ± 0.65 | 0.622 ± 0.8 | -4.67 ± 2.1 | -7.52 ± 1.4
Nc1nc(Cl)nc2c1ncn2[C@H]1C[C@H](O)[C@@H](CO)O1 [Cladribine] | 0.0971 ± 0.62 | 1.11 ± 0.78 | 0.797 ± 2 | -0.553 ± 2.5
Oc1c(Cl)cc(Cl)c(Cl)c1Cc1c(O)c(Cl)cc(Cl)c1Cl | -0.831 ± 1.9 | 1.92 ± 0.93 | -2.48 ± 0.61 | -13.3 ± 0.45
CCc1cc(Cl)c(OC)c(C(=O)NC[C@@H]2CCCN2CC)c1O | 0.346 ± 0.99 | 1.18 ± 0.45 | 0.712 ± 2.1 | 0.556 ± 2.2
CCC(C)n1ncn(-c2ccc(N3CCN(c4ccc(OCC5COC(Cn6cncn6)(c6ccc(Cl)cc6Cl)O5)cc4)CC3)cc2)c1=O (stereo not given) | 0.265 ± 1.4 | 1.4 ± 0.68 | -0.554 ± 1.1 | -4.35 ± 1.6
Clc1ccc(COC(Cn2ccnc2)c2ccc(Cl)cc2Cl)cc1 (stereo not given) | 0.524 ± 0.89 | 0.994 ± 1.6 | 0.111 ± 1.5 | -4.62 ± 1.4
CC(=O)Oc1ccccc1C(=O)Nc1ncc([N+](=O)[O-])s1 | 0.233 ± 1.2 | 1.38 ± 0.59 | 1.82 ± 0.7 | 1.49 ± 1.2
Cc1cc(C(C)(C)CC(C)(C)C)ccc1OCCOCC[N+](C)(C)Cc1ccccc1 | -1.05 ± 0.63 | 0.588 ± 0.44 | -5.29 ± 1.2 | -12.6 ± 0.23
C[n+]1c2cc(N)ccc2cc2ccc(N)cc21 | 0.662 ± 0.73 | -1.94 ± 0.8 | -5.7 ± 0.82 | -12.3 ± 0.21
Nc1nc2[nH]cnc2c(=S)[nH]1 | -1.04 ± 1.9 | -0.865 ± 0.14 | -5.57 ± 0.33 | -5.01 ± 1.4
